From PubChem BioAssay AID686979 (National Center for Advancing Translational Sciences (NCATS), 2013)
Out of some 420,000 compounds screened, about 50,000 (12%) were called active. Roughly 26% stayed inconclusive and do not appear here. The call rests on the fitted dose curve; in most records, active means well fitted inhibition curve with a large enough effect; inconclusive means small, poorly fitted or top-dose-only effect; inactive means flat fitted curve, though single readings scatter. The list comes from a sample in which actives are over-represented; it also holds similar structures and randomly drawn compounds. Entries that show only a call come without a potency.

Assay: qHTS for Inhibitors of human tyrosyl-DNA phosphodiesterase 1 (TDP1): qHTS in cells in presence of CPT; further: nearly all actives have a fitted effect of over 55% in size
Conditions: chicken DT40 Tdp1-/-;hTDP1 cells + 20 nM CPT, ATP luminescence, 48 h; series mostly up to 46.2 µM
Outline: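 Chicken DT40 Tdp1-/- cells stably complemented with human TDP1 were seeded at 400 cells/well in medium containing 20 nM camptothecin, exposed to pin-transferred compounds, and grown at 37 °C for at least 48 hr. Viability was read as ATP luminescence.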
Potency means the concentration at half of the fitted maximal effect.

Q: With `Cc1ccc(CNS(=O)(=O)c2ccc(-c3cc(C(F)(F)F)on3)s2)cc1` as the molecule, how does the Potency read?
A: inactive

Q: Which Potency does the source give for `CCCCN1C(=O)C(=O)N(CC(=O)Nc2cccc(C(C)=O)c2)C1=O` here?
A: inactive

Q: For `Nc1ccccc1Sc1cc(Cl)nnc1Cl`, which Potency is on record?
A: inactive

Q: For `CCOC(=O)c1ccc(NC(=O)C2CC(=O)N(c3ccc4c(c3)OCCO4)C2)cc1` (configuration not stated), which Potency is on record?
A: inactive

Q: Which Potency does the source give for `COc1c(C=O)c(CCN(C)C(=O)c2ccc(F)cc2)cc2c1OCO2` here?
A: inactive

Q: With `CCCC(O)(CCC)C(=O)NN(C(=O)CCl)c1cccc(C)c1` as the molecule, how does the Potency read?
A: 4.61 µM (active)

Q: For `COc1cccc(Nc2nc3ccccc3c3nncn23)c1`, which Potency is on record?
A: 16.4 µM (active)

Q: With `O=C1C=C(c2ccccc2)CCC1` as the molecule, how does the Potency read?
A: inactive

Q: With `Oc1ccc(N=Cc2sc3ccccc3c2Cl)cc1` as the molecule, how does the Potency read?
A: 13 µM (active)

Q: Which Potency does the source give for `COc1ccccc1CNC(=O)c1cc(-c2cc(Cl)ccc2C)n[nH]1` here?
A: 16.4 µM (active)

Q: With `O=C(O)CCCCOn1ccnc1` as the molecule, how does the Potency read?
A: inactive

Q: Which Potency does the source give for `O=C(CN1CCCCC1)NC(=O)Nc1ccccc1F` here?
A: inactive

Q: For `COc1cc(NC(=O)c2ccc(-c3csc(C)n3)cc2)c(OC)cc1Cl`, which Potency is on record?
A: inactive

Q: With `CCOC(=O)C1CCN(C(=O)c2ccc3c(=O)n4nc(Nc5ccccc5CC)sc4nc3c2)CC1` as the molecule, how does the Potency read?
A: 13 µM (active)

Q: For `Cc1cc(Nc2cccc(F)c2)n2ncnc2n1`, which Potency is on record?
A: inactive

Q: With `O=C(CN(C(=O)c1csnn1)c1cccc(Cl)c1)NC1CCCC1` as the molecule, how does the Potency read?
A: inactive

Q: With `Cc1cc(Br)ccc1NC(=O)c1sc2ncn(CC(=O)N3CCN(c4ccccn4)CC3)c(=O)c2c1C` as the molecule, how does the Potency read?
A: inactive

Q: Which Potency does the source give for `O=C(COC(=O)c1cc(S(=O)(=O)N2CCOCC2)ccc1F)NC1CC1` here?
A: inactive

Q: Which Potency does the source give for `Clc1ccc(-c2ncc3ccccn23)c(Cl)c1` here?
A: inactive

Q: For `C=CCOc1ccc(Cl)cc1CNCCCN1CCOCC1`, which Potency is on record?
A: inactive

Q: With `COc1ccc(C)c(Cn2c(-c3nonc3N)nc3ccccc32)c1` as the molecule, how does the Potency read?
A: 2.59 µM (active)

Q: For `O=C(OCc1ccc([N+](=O)[O-])cc1)c1ccccn1`, which Potency is on record?
A: inactive

Q: Which Potency does the source give for `O=C(N/N=C/c1cccnc1)c1ccc(NC(=O)c2ccc(F)cc2)cc1` here?
A: inactive

Q: With `COc1ccc(CCNC(=O)CS(=O)(=O)Cc2nc(-c3ccc(C)cc3)oc2C)cc1OC` as the molecule, how does the Potency read?
A: inactive

Q: With `COc1ccc(OC)c(-n2nnc3c(sc4nc(C)c(Br)c(C)c43)c2=O)c1` as the molecule, how does the Potency read?
A: inactive

Q: Which Potency does the source give for `CC1CN(C(=S)Nc2ccc(Br)cc2Cl)CC(C)O1` (configuration not stated) here?
A: inactive

Q: Which Potency does the source give for `CCOc1ccccc1CNS(=O)(=O)c1cc(-c2cc(C)no2)ccc1C` here?
A: inactive

Q: Which Potency does the source give for `O=c1[nH]c(-c2cccs2)nc2ccccc12` here?
A: inactive

Q: With `COc1ccc(NC(=O)C(C)N2c3cccc4cccc(c34)S2(=O)=O)c(OC)c1` (configuration not stated) as the molecule, how does the Potency read?
A: inactive

Q: For `Cc1ccc(S(=O)(=O)CCC(=O)Nc2nnc(CC(C)C)s2)cc1`, which Potency is on record?
A: 20.6 µM (active)

Q: With `Cc1ccc(C)c(S(=O)(=O)n2cnc3ccccc32)c1` as the molecule, how does the Potency read?
A: inactive

Q: For `COc1cccc(C(=O)NC2=NC(c3ccc(N(C)C)cc3)CC(=O)N2)c1` (configuration not stated), which Potency is on record?
A: inactive
